Source: PubChem BioAssay
LRH-1 inv ag: inverse agonists of human LRH-1 (NR5A2) | O00482 | HEK293T StAR-luciferase reporter, LRH-1 transfected, 24 h | inhibition, % at 3.6 µM | 0.13% of 360,000 active;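 active = inhibition above the mean inhibition of all tested compounds plus 3 SD, cut at about 73% in these data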;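 also: 0% = DMSO wells and 100% = reporter-only cells lacking LRH-1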
NCOA1 inh: inhibits human SRC1 coactivator | AID 588354 | 0.12% of 360,000 active | Q15788 | inhibition, % at 3.6 µM | HEK293 GAL4-SRC1 luciferase reporter, luminescence;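 active = inhibition above the campaign mean plus 3 SD, with each screening campaign given its own cutoff, cut at about 60% in these data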;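 also: 0% = DMSO treated cells and 100% = gossypol at 36 µM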
Target sequence (Q15788 whole entry, looked up, the tested form may be a part): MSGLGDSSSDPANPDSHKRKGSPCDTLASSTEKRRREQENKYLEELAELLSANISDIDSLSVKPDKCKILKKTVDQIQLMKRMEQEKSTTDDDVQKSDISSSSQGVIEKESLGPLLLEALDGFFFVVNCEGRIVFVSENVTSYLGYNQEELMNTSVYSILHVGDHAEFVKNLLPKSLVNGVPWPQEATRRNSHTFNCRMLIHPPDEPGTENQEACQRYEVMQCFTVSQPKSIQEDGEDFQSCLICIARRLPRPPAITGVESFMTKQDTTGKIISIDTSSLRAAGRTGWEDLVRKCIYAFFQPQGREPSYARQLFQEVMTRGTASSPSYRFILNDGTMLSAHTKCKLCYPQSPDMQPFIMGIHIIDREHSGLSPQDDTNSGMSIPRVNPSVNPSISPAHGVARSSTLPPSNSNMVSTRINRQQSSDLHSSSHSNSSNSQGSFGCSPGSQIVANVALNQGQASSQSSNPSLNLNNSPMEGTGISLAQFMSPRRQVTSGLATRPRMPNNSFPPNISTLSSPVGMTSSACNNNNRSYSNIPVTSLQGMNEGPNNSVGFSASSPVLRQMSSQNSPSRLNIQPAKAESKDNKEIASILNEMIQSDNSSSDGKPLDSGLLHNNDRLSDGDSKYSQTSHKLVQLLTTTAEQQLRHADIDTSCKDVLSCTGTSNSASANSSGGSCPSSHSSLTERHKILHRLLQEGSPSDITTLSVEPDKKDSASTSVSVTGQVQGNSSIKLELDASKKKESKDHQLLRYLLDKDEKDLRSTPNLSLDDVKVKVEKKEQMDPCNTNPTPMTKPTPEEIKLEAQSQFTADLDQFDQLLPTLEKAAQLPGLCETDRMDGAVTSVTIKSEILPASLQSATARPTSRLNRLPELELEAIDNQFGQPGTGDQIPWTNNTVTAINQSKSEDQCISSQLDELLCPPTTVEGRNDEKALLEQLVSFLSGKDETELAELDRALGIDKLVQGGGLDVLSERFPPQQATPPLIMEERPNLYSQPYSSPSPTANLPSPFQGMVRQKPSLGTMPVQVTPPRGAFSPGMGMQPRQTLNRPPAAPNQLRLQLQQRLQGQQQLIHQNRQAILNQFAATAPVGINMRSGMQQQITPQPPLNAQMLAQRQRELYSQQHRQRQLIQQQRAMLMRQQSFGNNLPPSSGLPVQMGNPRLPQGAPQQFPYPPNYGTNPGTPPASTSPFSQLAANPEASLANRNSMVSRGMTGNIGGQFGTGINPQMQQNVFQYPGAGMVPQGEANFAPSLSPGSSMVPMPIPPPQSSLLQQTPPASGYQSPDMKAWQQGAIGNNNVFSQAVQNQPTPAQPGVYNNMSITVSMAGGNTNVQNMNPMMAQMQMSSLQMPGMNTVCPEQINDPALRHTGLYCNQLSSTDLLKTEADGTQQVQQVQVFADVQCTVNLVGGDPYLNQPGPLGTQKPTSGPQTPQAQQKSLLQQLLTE
NCOA2 inhibitor: inhibits human steroid receptor coactivator 2; Q15596; HEK293 GAL4-SRC2 luciferase reporter, luminescence; inhibition, % at 9 µM; 0.17% of 370,000 active; AID 651957;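 active = inhibition above the mean inhibition of all tested compounds plus 3 SD, set per campaign, cut at about 52% in these data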;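 also: 0% = DMSO treated cells and 100% = cells given Gossypol at 36 µM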
NR2F2 inh: inhibitors of human COUP-TFII (NR2F2); 0.7% of 370,000 active; HEK293T NGFI-A luciferase reporter, luminescence; inhibition, % at 8.6 µM;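 active = inhibition above a per-plate cutoff, mean inhibition of test wells between control levels plus 3 SD, cut at about 38% in these data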;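 also: cells cotransfected with COUP-TFII expression vector driving the NGFI-A reporter; 0% = median of COUP-TF2 test wells and 100% = reporter-only cells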
SRC3 inh: inhibitors of human steroid receptor coactivator 3 (SRC3). Q9Y6Q9. HEK293 GAL4-SRC3 luciferase reporter, luminescence. inhibition, % at 3.6 µM. 0.17% of 360,000 active;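 active = inhibition above a per-campaign cutoff, the mean of all compounds plus 3 SD, cut at about 60% in these data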;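 also: 0% = DMSO-treated cells and 100% = gossypol-treated cells at 36 µM; higher means less SRC3-driven luciferase light from the GAL4 reporter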
Active calls of the source: *. An excerpt weighted towards active compounds, which were near 0.81% of everything screened.

CNc1nc(-c2ccccn2)nnc1-c1ccccc1 was read as LRH-1 inv ag -10, NCOA1 inh -12, NCOA2 inhibitor -22, NR2F2 inh 4 and SRC3 inh 4.
`CC(C)(C)NC(=O)COc1ccc(CNc2ncn[nH]2)cc1` gave LRH-1 inv ag 4, NCOA1 inh -1, NCOA2 inhibitor 4, NR2F2 inh 2 and SRC3 inh 10.
Cc1cnc(NC(=O)CCCc2nc3ccccc3s2)s1 was read as LRH-1 inv ag 83*, NCOA1 inh -14, NCOA2 inhibitor 21, NR2F2 inh 9 and SRC3 inh 15.
`O=C1C=CC(=C(c2ccc(O)cc2)c2ccc(O)cc2)C=C1` gave LRH-1 inv ag 81*, NCOA1 inh 59, NCOA2 inhibitor 41, NR2F2 inh 31 and SRC3 inh 53.
COc1ccc(NC(=O)/C(Cl)=C(/Cl)S(=O)Cc2ccc(Cl)cc2)cn1 (centres undefined) was read as LRH-1 inv ag 51, NCOA1 inh -84, NCOA2 inhibitor 64*, NR2F2 inh 66* and SRC3 inh 13.
`Cn1c(=O)c2c(nc(CN3CCOCC3)n2CC(=O)c2ccccc2)n(C)c1=O` gave LRH-1 inv ag 96*, NCOA1 inh 3, NCOA2 inhibitor 19, NR2F2 inh 9 and SRC3 inh 16.
`O=C(CCC1CCCC1)Nc1ccc(C(=O)NCc2cccnc2)cc1` gave LRH-1 inv ag 74*, NCOA1 inh 43, NCOA2 inhibitor 36, NR2F2 inh 24 and SRC3 inh 43.
For NCC(=O)Nc1ccc(Cl)cc1C(=O)c1ccc[nH]1 the results were LRH-1 inv ag 59, NCOA1 inh 53, NCOA2 inhibitor 56*, NR2F2 inh -3 and SRC3 inh 51.
For CNC(=O)c1ccc(CN(C)C(=O)/C=C/c2ccc(S(=O)(=O)N3CCCCCC3)cc2)cc1 the results were LRH-1 inv ag -1, NCOA1 inh 8, NCOA2 inhibitor -5, NR2F2 inh 19 and SRC3 inh 10.
Screening O=C(O)CCC(=O)Nc1cccc(-c2csc(-c3ccccc3)n2)c1 returned LRH-1 inv ag 18, NCOA1 inh 0, NCOA2 inhibitor 52*, NR2F2 inh 34 and SRC3 inh 29.
`Cc1oc2cc3oc(=O)c(CCC(=O)N4CCC(C(=O)O)(c5ccccc5)CC4)c(C)c3cc2c1C` gave LRH-1 inv ag 17, NCOA1 inh 16, NCOA2 inhibitor 3, NR2F2 inh -5 and SRC3 inh 11.
For CCOc1ccc(/C=C2\CCC(C3CCCC3)C2=O)cc1OC (centres undefined) the results were LRH-1 inv ag -5, NCOA1 inh -47, NCOA2 inhibitor -23, NR2F2 inh 12 and SRC3 inh -6.
CCCC(=O)NC(c1ccc(OC)cc1)c1ccc2cccnc2c1O (centres undefined) was read as LRH-1 inv ag 13, NCOA1 inh 20, NCOA2 inhibitor 20, NR2F2 inh -13 and SRC3 inh 62*.
Screening CC1=NN(c2nc3ccccc3[nH]2)C(=O)C1Cc1ccccc1 (centres undefined) returned LRH-1 inv ag 81*, NCOA1 inh 51 and SRC3 inh 75*.
Screening Cn1c(/C=C/c2ccc(Cl)cc2)c([N+](=O)[O-])c(=O)n(C)c1=O returned LRH-1 inv ag 29, NCOA1 inh 29, NCOA2 inhibitor 29, NR2F2 inh -6 and SRC3 inh 62*.
For COc1ccc(CC(=O)Nc2cccc(-c3nnc(-c4ccccc4)o3)c2)cc1OC the results were LRH-1 inv ag -54, NCOA1 inh 36, NCOA2 inhibitor 61*, NR2F2 inh -2 and SRC3 inh 51.
For Cc1ccc(-n2c(O)c(C=Nc3cc(C)on3)c3ccccc3c2=O)c(C)c1 the results were LRH-1 inv ag 22, NCOA1 inh 54, NCOA2 inhibitor 3, NR2F2 inh -1 and SRC3 inh 67*.
For C=CCN1[C@H](C)COc2cccc(F)c2S1(=O)=O the results were NCOA2 inhibitor -1 and NR2F2 inh -10.
For O=C(c1ccc(F)cc1)C(CN1CCOCC1)c1ccccc1 (centres undefined) the results were LRH-1 inv ag 8, NCOA1 inh 6, NCOA2 inhibitor 52, NR2F2 inh 3 and SRC3 inh 74*.
For CCCN1CCN(C(=O)c2cc(COc3ccc4ncccc4c3)on2)CC1 the results were LRH-1 inv ag 10, NCOA1 inh 21, NCOA2 inhibitor 16, NR2F2 inh 31 and SRC3 inh 14.
For O=C(CCc1nc2sc3c(c2c(=O)[nH]1)CCCC3)N1CCN(c2ccccc2)CC1 the results were LRH-1 inv ag -2, NCOA1 inh -9, NCOA2 inhibitor -4, NR2F2 inh -8 and SRC3 inh 14.
For CC(C)(C)c1ccc(C(=O)N2CCC2(C)C(=O)Nc2cnc3ccccc3c2)cc1 (centres undefined) the results were LRH-1 inv ag -9, NCOA1 inh 3, NCOA2 inhibitor 1, NR2F2 inh 21 and SRC3 inh 10.
COc1ccccc1NS(=O)(=O)c1cccc(C(=O)NC2CCN(Cc3ccccc3)CC2)c1 was read as LRH-1 inv ag 43, NCOA1 inh 53 and SRC3 inh 28.
Screening Cc1cc(N=Cc2c(O)n(-c3ccc(C)c(C)c3)c(=O)c3ccccc23)no1 returned NCOA2 inhibitor -10 and NR2F2 inh 12.
Screening Clc1ccc(CSc2nnc(Cn3cnc4ccccc43)o2)cc1 returned LRH-1 inv ag 17, NCOA1 inh 1, NCOA2 inhibitor 16, NR2F2 inh 63* and SRC3 inh 20.
`CC(=NNC(=S)Nc1ccccc1)c1ccccn1` gave LRH-1 inv ag 81*, NCOA1 inh 54, NCOA2 inhibitor 3, NR2F2 inh 16 and SRC3 inh 51.
`COc1ccc(CC(=O)Nc2c3c(nn2-c2ccccc2C)CS(=O)C3)cc1` (centres undefined) gave LRH-1 inv ag 5, NCOA1 inh 16, NCOA2 inhibitor -2, NR2F2 inh -4 and SRC3 inh -7.
CC(=O)NC12CC3CC(C1)CC(C(=O)OCC(=O)c1ccc4c(c1)OCCO4)(C3)C2 was read as LRH-1 inv ag -37, NCOA1 inh -64, NCOA2 inhibitor -93, NR2F2 inh -34 and SRC3 inh -89.
O=C(N/N=C/c1coc2ccc(Cl)cc2c1=O)c1ccc(O)cc1 was read as LRH-1 inv ag -6, NCOA1 inh 38, NCOA2 inhibitor 10, NR2F2 inh 3 and SRC3 inh 18.
NS(=O)(=O)c1ccc(NC(=S)NCc2ccccc2)cc1 was read as LRH-1 inv ag 4, NCOA1 inh -2, NCOA2 inhibitor -6, NR2F2 inh -6 and SRC3 inh -6.
Screening CN1CCN(C(=O)c2ccc3c(c2)N(C)C(=O)/C(=C/c2cccc(Cl)c2)S3)CC1 returned LRH-1 inv ag 16, NCOA1 inh 0, NCOA2 inhibitor 22, NR2F2 inh 3 and SRC3 inh -13.
Clc1cccc(Nc2ncnc3ccc(Br)cc23)c1 was read as LRH-1 inv ag 0, NCOA1 inh 28, NCOA2 inhibitor 37, NR2F2 inh 25 and SRC3 inh 29.
